# Experimental data from PubChem BioAssay AID651813 (National Center for Advancing Translational Sciences (NCATS), 2012).
# Among all 2,100 compounds or so, about 1,100 (52%) were called active. Roughly 27% stayed inconclusive and do not appear here. The set was probably picked from earlier hits. This is one part of the list. Unmarked numbers belong to inactive results. The call rests on the fitted dose curve; in most records, active means well fitted inhibition curve with a large enough effect; inconclusive means small, poorly fitted or top-dose-only effect; inactive means no such curve, though single readings can be large or run the other way.
# Molecular target: DNA dC->dU-editing enzyme APOBEC-3G (Homo sapiens) (UniProt Q9HC16)
# Sequence (Q9HC16 whole entry, looked up): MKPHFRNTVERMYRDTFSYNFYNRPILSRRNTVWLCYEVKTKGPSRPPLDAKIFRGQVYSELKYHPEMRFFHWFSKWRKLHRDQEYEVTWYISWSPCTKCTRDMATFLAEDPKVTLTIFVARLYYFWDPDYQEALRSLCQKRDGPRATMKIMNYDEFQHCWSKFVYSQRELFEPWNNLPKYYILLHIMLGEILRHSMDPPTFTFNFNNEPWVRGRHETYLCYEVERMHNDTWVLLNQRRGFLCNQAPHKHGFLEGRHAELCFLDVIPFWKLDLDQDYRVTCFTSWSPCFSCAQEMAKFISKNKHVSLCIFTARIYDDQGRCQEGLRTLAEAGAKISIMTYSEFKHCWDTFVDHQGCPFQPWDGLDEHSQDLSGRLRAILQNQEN
# Test: qHTS for inhibitors of Vif-A3G interactions: Cherry picks counterscreen;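 further: hits raise yellow fluorescence by blocking Vif-driven A3G-eYFP degradation; nearly all actives have a fitted effect of over 70% in size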;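 on max response: max response given as percent of control signal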
# Settings: HeLa A3G-eYFP + Vif (tagged APOBEC3G with the HIV-1 protein that degrades it), eYFP fluorescence, 24 h
# Procedure, shortened: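 HeLa cells stably expressing A3G-eYFP and Vif were treated for 24 h at 37 deg C with compounds at several concentrations; yellow fluorescence (Ex 488 nm, Em 500-530 nm) read by Acumen Explorer, MG132 as positive control.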
# Potency means the concentration at half of the fitted maximal effect.
SMILES,Potency,max response
O=C(CSc1ccccc1)Nc1nc2ccccc2[nH]1,9.94 µM (active),–
CCc1ccc(/C=N/NC(=O)c2cc(-c3ccncc3)nc3ccccc23)s1,3.53 µM (active),–
Nc1c(C(=O)c2ccccc2)sc2snc(SCC(=O)c3ccccc3)c12,14 µM (active),–
CC1(C(=O)NCc2ccc(F)c(F)c2)Cc2c(-c3cccc(C(N)=O)c3)ccnc2O1 (stereo not drawn),17.7 µM (active),–
CC(C)CCNC(=O)c1ccc2c(c1)NC(=O)C(CS(=O)(=O)Cc1cccc(Br)c1)N2 (stereo not drawn),–,2.76%
COc1cc(Cl)c(C)cc1Nc1nc2ccccc2nc1NS(=O)(=O)c1ccccc1,20.6 µM (active),–
Nc1c(C(=O)Nc2ccc(S(=O)(=O)N3CCCC3)cc2)sc2nc3ccc(OC(F)(F)F)cc3cc12,18.4 µM (active),–
CCSc1nnc(-c2sc3nnc(-c4ccccc4)c(-c4ccccc4)c3c2N)o1,4.61 µM (active),–
CCc1nnc(NC(=O)CSc2nnc(-c3ccccc3O)n2-c2ccc(C)cc2C)s1,6.27 µM (active),–
O=c1cc(-c2ccccc2)[nH]c2ccccc12,3.14 µM (active),–
O=C(NCc1ccccc1Cl)c1cccc2c1C(=O)c1ccc(-c3ccc(OC(F)(F)F)cc3)cc1S2(=O)=O,18.4 µM (active),–
COc1cc(/C=C2\SC(=S)N(NC(=O)c3ccccc3OC)C2=O)ccc1O,–,-17.8%
CCCN1CCC(=NNc2ccc(S(=O)(=O)N3CCOCC3)cc2[N+](=O)[O-])CC1,14 µM (active),–
COc1ccc(-c2nc3cnccn3c2NC2CCCCC2)cc1-c1cccc(Cl)c1,–,-10.6%
O=C(NCc1cc(C(F)(F)F)ccc1Cl)c1cccc2c1C(=O)c1ccc(N3CCC(Cc4ccccc4)CC3)cc1S2(=O)=O,14 µM (active),–
COc1cccc(/C=N/NC(=O)c2[nH]nc3c2CCc2ccccc2-3)c1,5.59 µM (active),–
CN1C2=CC=CC=CC2=[N+](C)C12C([N+](=O)[O-])=CC(=[N+]([O-])[O-])C=C2[N+](=O)[O-] (stereo not drawn),–,-21%
N#Cc1ccc(-c2ccco2)nc1SCc1ccccc1,–,-26%
COCCN1C(=O)/C(=C/c2ccc(N3CCCC3)cc2)SC1=S,7.31 µM (active),–
O=Cc1sc(Nc2ccccc2)nc1Cl,20.6 µM (active),–
COc1cccc(C(=O)Nc2ncc3c(n2)CC(c2ccc(OC)cc2OC)CC3=O)c1 (stereo not drawn),17.7 µM (active),–
O=C(N/N=C/c1cccc2ccccc12)c1cc2ccccc2o1,9.94 µM (active),–
Cc1cccc(CSc2cccc3cccnc23)c1,–,-11.2%
CN1C(=O)C(O)(C2COC(C)(C)CC2=O)c2cc(Br)ccc21 (stereo not drawn),–,-0.606%

SMILES,Potency,max response
O=C(NCc1ccc2c(c1)OCO2)c1cc([N+](=O)[O-])ccc1N1CCCCC1,1.98 µM (active),–
COc1ccc(NC(=O)c2sc3nc(-c4ccc(OC)cc4)cc(C(F)(F)F)c3c2N)cc1,1.3 µM (active),–
COc1cc(C(=O)NCC(=O)N2CCN(S(=O)(=O)c3cc(C)ccc3C)CC2)cc(OC)c1OC,9.94 µM (active),–
S=C(NCc1ccco1)Nc1ccc(Cl)cn1,–,-10.1%
Cc1ccc2oc(/N=C(\N)NC(=O)C(C)(C)C)nc2c1,–,-19%
COc1ccc(C(=O)C[n+]2cccc3cc(Cl)ccc32)cc1,16.4 µM (active),–
CCOC(=O)c1[nH]c(C)c(C(=O)Nc2cc(OC)ccc2OC)c1C,3.53 µM (active),–
COc1ccc2nc(SCC(=O)N3CC(=O)Nc4ccccc43)c(C#N)cc2c1,18.4 µM (active),–
Cn1c(=O)[nH]c(=O)c2c1nc(Br)n2Cc1cccc(Br)c1,7.04 µM (active),–
CC1CCN(C(=O)C(C)Sc2nc(-c3ccccc3)cc(C(F)(F)F)n2)CC1 (stereo not drawn),–,2.38%
O=C(Cc1nc2ccccc2[nH]c1=O)c1ccc(Cl)cc1,1.03 µM (active),–
N#C/C(=C\c1ccccc1[N+](=O)[O-])C(=O)NCc1ccccc1,–,2.31%
CCN(CC)c1ccc(/C=C/C(=O)c2ccc(Br)cc2)cc1,–,26.9%
c1ccc(-c2cccc(-c3ccccn3)n2)nc1,–,-27.5%
CN(C)C(=O)c1cccc(-c2cnc3c(NC=O)cc(-c4ccccc4F)cn23)c1,–,-0.0482%
O=C(O)c1cc(-c2ccc(/C=C3/SC(=S)N(Cc4ccccc4)C3=O)o2)ccc1Cl,18.4 µM (active),–
O=C(OCCC12CC3CC(CC(C3)C1)C2)c1ccc(NCc2cc(O)ccc2O)cc1,–,25.7%
N#Cc1ccc(-c2cccs2)nc1SCc1c(F)cccc1Cl,1.84 µM (active),–
CN(C)c1ccc(C=Cc2nccc3ccccc23)cc1,14 µM (active),–
CCN1C/C(=C\c2cccc([N+](=O)[O-])c2)C(=O)/C(=C/c2cccc([N+](=O)[O-])c2)C1,11.2 µM (active),–
Cc1ccc(Cn2c(SCc3ccc(C(=O)NC4CCCC4)cc3)nc3ccncc32)cc1,–,-1.29%
COc1ccccc1NC(=O)c1oc2ccccc2c1NC(=O)c1cccc(OC)c1OC,5.8 µM (active),–
Cc1ccc(N=C2NC(=O)/C(=C/c3cccn3C)S2)cc1,14 µM (active),–
Cc1cc(C)c[n+](-c2nc3ccccc3nc2[N-]S(=O)(=O)c2ccc(Br)s2)c1,23.1 µM (active),–

SMILES,Potency,max response
CCCN1C(=O)S/C(=C\c2ccc(N3CCOCC3)o2)C1=O,2.23 µM (active),–
Cc1noc(C)c1CSc1nc2ccccc2c(=O)n1-c1ccccc1,4.98 µM (active),–
Cc1cc(C)c2nccc(/C=C/c3ccc(N(C)C)cc3)c2c1,11.6 µM (active),–
CN(C)c1ccc(/C=C/c2ccnc3cc(Cl)ccc23)cc1,8.2 µM (active),–
CCOC(=O)Nc1cc2c(c(N)n1)N=C(c1ccccc1)CN2,0.058 µM (active),–
O=C(N/N=C/c1cccc2ccccc12)c1n[nH]c2c1CCCC2,3.53 µM (active),–
O=C(CN1c2cccc3cccc(c23)S1(=O)=O)Nc1ccc(S(=O)(=O)N2CCOCC2)cc1,–,-29.7%
O=C(O)c1ccc(-c2ccc(/C=N/Nc3ccc([N+](=O)[O-])cc3)o2)cc1,15.8 µM (active),–
Cc1ccc2nc(NS(=O)(=O)c3ccc(Cl)cc3)c(Nc3ccc(C(=O)O)cc3)nc2c1,–,2.4%
CN1/C(=C\C=C2/SC(=S)NC2=O)C(C)(C)c2ccccc21,3.53 µM (active),–
N#Cc1c(-c2ccc(F)cc2)c(-c2ccc(F)cc2)nn(CCO)c1=O,7.04 µM (active),–
COc1ccc(NC(=O)c2sc3nc4c(cc3c2N)CN(Cc2ccccc2)CC4)c(OC)c1,18.4 µM (active),–
Cc1nonc1NC(=O)CSc1nc2c(C)cccc2cc1C#N,20.6 µM (active),–
Cc1cccc2cc3c(N)c(C(=O)N4CCOCC4)sc3nc12,8.2 µM (active),–
COc1ccc2nc(NC(=O)Nc3ccccc3OC)sc2c1,4.44 µM (active),–
NN=C1c2ccccc2C(=O)C1C(=O)C(c1ccccc1)c1ccccc1 (stereo not drawn),15.8 µM (active),–
CC1=C/C(=C\C=C(C#N)C#N)N(C)c2ccccc21,2.06 µM (active),–
O=C(N/N=C/c1c(O)n(-c2ccc(Cl)cn2)c(=O)c2ccccc12)c1ccncc1,–,-19.7%
CCOc1ccc(C(C)=O)cc1COc1cccnc1[N+](=O)[O-],12.5 µM (active),–
Cc1cc(NC(=O)CSc2nc3c(C)cccc3cc2C#N)no1,4.11 µM (active),–
O=[N+]([O-])c1ccc(N/N=C/c2c[nH]c3ccccc23)cc1,16.4 µM (active),–
COc1ccc(N=Cc2oc3ccc4ccccc4c3c2O)cc1,18.4 µM (active),–
O=C(c1[nH]c(C(F)(F)F)nc1-c1ccccc1)N1CCN(c2ccccc2)CC1,3.53 µM (active),–
O=C(COC(=O)c1ccc(NS(=O)(=O)c2cccs2)cc1O)NCc1ccccc1,4.44 µM (active),–

SMILES,Potency,max response
CCn1c(/C=C/c2ccc([N+](=O)[O-])o2)nc2ccccc2c1=O,20.6 µM (active),–
CC(C)(C)C(=O)c1sc2nc(-c3cccs3)cc(C(F)(F)F)c2c1N,0.731 µM (active),–
Cc1noc(C)c1COc1cccc(C(=O)OC(C)C(=O)Nc2ccc3c(c2)OCO3)c1 (stereo not drawn),3.53 µM (active),–
COc1ccc(C(=O)NC(=S)NCc2cccnc2)cc1Cl,–,-0.724%
CN(C)CCCNc1cc(N2CCN(C3CCCCC3)CC2)c2noc3c2c1C(=O)c1ccccc1-3,1.84 µM (active),–
COC(=O)c1cc(Nc2nc3ccccc3nc2NS(=O)(=O)c2ccc(C)cc2)ccc1Cl,–,-22.7%
O=C1N/C(=C\c2ccccc2)c2ccccc21,0.994 µM (active),–
CCOc1ccc(N(C)c2ccc(/C=C3/SC(=S)NC3=O)cc2)cc1,15.8 µM (active),–
COc1cc(C(=O)Nc2ccc3c(c2)ncn3C)cc(OC)c1OC,7.04 µM (active),–
O=C1c2cccc3c(N4CCCCC4)ccc(c23)C(=O)N1CCO,14 µM (active),–
C=CCN1C(=O)c2cccc3c(N4CCCCC4)ccc(c23)C1=O,18.4 µM (active),–
CC(C)(C)c1ccc(Cn2c(=O)cnc3ccccc32)cc1,–,3.64%
Oc1sc(C=Nc2ccc(F)cc2)c2ccccc12,8.2 µM (active),–
Cc1cc(NC(=O)NC(=O)c2ccccc2NC(=O)C(C)N)ccc1Oc1ncc(Br)cn1 (stereo not drawn),0.444 µM (active),–
CCCn1c(CN2CCN(C(=O)OCC)CC2)nc2cc(NC(=O)C(C)C)ccc21,11.2 µM (active),–
O=C(/C=C/c1ccncc1)c1cc(Cl)ccc1O,–,-22.8%
CN(C)c1ccc(/C=C/c2ccnc3ccc(-c4ccccc4)cc23)cc1,5.8 µM (active),–
CCOC(=O)c1c(C)nc2sc(C(=O)Nc3ccc(OC)cc3)c(N)c2c1-c1ccc(OC)cc1,1.98 µM (active),–
O=c1c2ccccc2nc(/C=C/c2ccc([N+](=O)[O-])o2)n1CCCO,10.3 µM (active),–
CC(=O)Nc1sc(/C(C#N)=C\c2cccc(Cl)c2)nc1-c1ccc(C)cc1,4.61 µM (active),–
O=C(N/N=C/c1ccco1)c1cc(-c2ccncc2)nc2ccccc12,11.2 µM (active),–
